The list is not random: actives were taken first. Their share in the collection is about 1.3%.
VHR inh abs: blocks human VHR1 dual specificity phosphatase; inhibition, % at 13.3 µM; 0.52% of 290,000 active; recombinant VHR phosphatase, pNPP absorbance; in the data active = inhibition above about 50%
Target sequence (P51452 whole entry, looked up): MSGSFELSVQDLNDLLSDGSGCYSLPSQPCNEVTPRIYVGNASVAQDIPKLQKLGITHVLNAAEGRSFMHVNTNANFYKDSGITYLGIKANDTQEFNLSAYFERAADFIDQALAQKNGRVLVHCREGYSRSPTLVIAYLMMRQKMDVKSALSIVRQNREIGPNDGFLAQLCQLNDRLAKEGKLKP
PriA SSB inh: K. pneumoniae PriA-SSBct interaction inhibition; AlphaScreen SSBct-PriA binding, biotinylated peptide; inhibition, % at 33 µM; 0.6% of 430,000 active; AID 1272365; in the data active = inhibition mostly above about 37%, no sharp cut-off; inactive = mostly below about 20%
CCHF vOTU inh: blocks the CCHF virus ovarian tumor domain protease; inhibition, % at 11.5 µM; AID 651958; 0.55% of 370,000 active; CCHFV vOTU protease, Pep-AMC fluorescence; in the data active = inhibition above about 30%
Mtb hypoxia inh: reduces hypoxia-regulated biosensor signal in M. tuberculosis. AID 1159583. fluorescence inhibition, % (no concentration beside the values). M. tuberculosis hypoxia-regulated fluorescent reporter, fluorescence. 0.1% of 300,000 active; in the data active = fluorescence inhibition mostly above about 23%, no sharp cut-off; inactive = mostly below about 17%
SARS 3CLpro inh: SARS-CoV 3CLpro protease inhibition; P0C6X7; recombinant SARS-CoV 3CLpro, quenched FRET peptide cleavage; inhibition, % at 6 µM; 0.14% of 290,000 active; AID 1706; in the data active = inhibition above about 12%
A number is an active result; . = inactive; / = not tested or not shown; ! = a repeat was not active.

SMILES	VHR inh abs	PriA SSB inh	CCHF vOTU inh	Mtb hypoxia inh	SARS 3CLpro inh
O=C(/C=C/NNC(=O)c1ccccc1)c1ccccc1	51.6	.	.	.	.
O=C(CSc1ccc(Cl)cc1)Nc1nnc(-c2ccccn2)o1	/	35	/	/	/
CCOc1cccc2sc(N(CCCN(C)C)C(=O)c3ccc(S(=O)(=O)N(CC)Cc4ccccc4)cc3)nc12	.	.	.	.	.
CN(C)C(=O)c1ccc(NC(=O)c2sccc2-c2ccccc2)cc1	56.9	.	.	.	.
Cc1cc(C)c2c(c1)c(-c1ccccc1)c(-c1ccccc1)n2C[C@@H](O)CNC1CCCC1	/	45.0	/	/	/
O=C(Cc1csc(Nc2ccccc2)n1)Nc1ccc2c(c1)OCCO2	/	.	/	/	/
O=C(NCC12CC3CC(CC(C3)C1)C2)Nc1cccc(C(F)(F)F)c1	/	.	/	/	/
Cc1ccccc1CSc1nccn1-c1ccccc1	.	49	.	/	.
COc1cc(CNc2ccc3[nH]c(=O)[nH]c3c2)ccc1OCc1c(F)cccc1Cl	53	.	.	.	.
O=C(COc1ccc(Cl)cc1Cl)OCc1cc(-c2ccc3c(c2)OCCO3)on1	/	.	/	/	/
O=C(Nc1nnc(-c2cccs2)o1)c1ccc2ncsc2c1	/	.	/	/	/
NNC(=O)c1ccccc1OCCOc1ccccc1	55	.	.	/	.
CCN(CC)C(=O)c1cccc(-c2csc(C(O)c3ccc(F)cc3)n2)c1 (stereo not given)	/	/	.	/	/
CCN(CC)c1ccc(C=NCCNS(=O)(=O)c2ccc(C)cc2)cc1	57	.	.	.	.
CCN(Cc1ccccc1)S(=O)(=O)c1ccc(C(=O)N(CCCN(C)C)c2nc3cc(C)cc(C)c3s2)cc1	/	43	.	/	/
COc1cc(OC)cc(N(C(=O)CNC(=O)c2ccco2)C(C(=O)NCC2CCCO2)c2ccccc2)c1 (stereo not given)	58	.	.	.	.
COc1cc(OC)cc(C(=O)NCCn2ncc3c(=O)n(Cc4cccc([N+](=O)[O-])c4)cnc32)c1	/	.	/	/	/
Cc1cccc(C(=O)NC(C)C(=O)Nc2nc(-c3ccccn3)cs2)c1 (stereo not given)	/	100	/	/	/
Cc1nc(C)c(CC(=O)N[C@@H](C)c2ccccc2)s1	/	.	/	/	/
CN=C1CC(C)(C)CC(=O)C1=C(O)CCCN1C(=O)c2ccccc2C1=O	/	.	/	/	/
Cc1ccc(NC(=O)c2ccccc2NC(=O)C2COc3ccccc3O2)c(C(=O)c2ccccc2)c1 (stereo not given)	/	61	/	/	/
Cc1ccc(C(=O)NCCc2nnc3ccc(SCC(=O)NCc4ccc(F)cc4)nn23)cc1	57	.	.	.	.
COc1cccc([C@@H]2SCCN2C(=O)N2CCNC2=O)c1	/	.	/	/	/
Cc1ccc(NC(=O)C(=O)NCCc2c[nH]c3ccccc23)cc1N1CCCC1=O	/	.	/	/	/
COC1(CNS(=O)(=O)CC23CCC(CC2=O)C3(C)C)CCSC1 (stereo not given)	/	40	/	/	/
SMILES	VHR inh abs	PriA SSB inh	CCHF vOTU inh	Mtb hypoxia inh	SARS 3CLpro inh
CCOC(=O)c1sc(NC(=O)c2ccnn2C)c(C(=O)OCC)c1C	/	.	/	/	/
Cc1cc(OCC(=O)OCC(=O)N(C)c2c(N)n(Cc3ccccc3)c(=O)[nH]c2=O)ccc1Cl	/	.	.	.	/
CNc1sc(C(=O)c2cccs2)c(N)c1-c1nc2ccccc2s1	.	53	.	.	.
Cc1cccc(-n2c(O)c(C=NNC(=O)c3ccccc3Cl)c3ccccc3c2=O)n1	/	.	/	/	/
Cc1cc(NC(=O)c2cccs2)n(-c2nc(-c3cccs3)cs2)n1	/	.	/	/	/
CN(C)C(=O)Cn1cc(S(=O)(=O)Cc2ccccc2)c2ccccc21	59	.	.	.	.
CC1(C)CNc2cc(N)ccc2S1	.	74	.	.	.
N#Cc1ccsc1NC(=O)c1cccc(Br)c1	/	.	/	/	/
Cc1ccc(C2(C)NC(=O)N(CC(=O)N3c4ccccc4NC(=O)CC3C)C2=O)cc1 (stereo not given)	/	.	.	13.1	/
Brc1ccc2ccc3cccnc3c2n1	/	.	/	/	/
CC(C)c1nnc(C2CCN(C(=O)c3cc4ccccc4o3)CC2)o1	/	.	/	/	/
Cc1ccc(S(=O)(=O)Nc2cccc(C(=O)N3CCOCC3)c2)c(C)c1NS(C)(=O)=O	59	.	.	.	.
COc1cc2nc(N(CCCN(C)C)C(=O)c3ccc(C(=O)c4ccccc4)cc3)sc2cc1OC	/	37!	.	.	/
O=[N+]([O-])c1ccc(C2CCCC/C2=N/OCc2ccccc2F)c([N+](=O)[O-])c1 (stereo not given)	.	/	.	/	.
COc1ccc(OC)c2sc(N3CCN(C(=O)c4ccc5c(c4)CCCC5)CC3)nc12	/	29	/	/	/
O=C(Nc1nc(-c2ccccn2)cs1)c1ccc(Cl)c([N+](=O)[O-])c1	/	.	/	/	/
CNc1sc(C(=O)c2ccc(F)cc2)c(N)c1-c1nc2ccccc2s1	.	.	.	.	.
O=c1cc2c(nn1Cc1ccc(Cl)cc1)-c1ccccc1CC2	.	.	33	.	.
O=C(N1CCc2nc3ccccn3c(=O)c2C1)C1(c2cccs2)CCCC1	/	.	/	/	/
CC(C)[C@H](NC(=O)c1ccccc1Cl)C(=O)Nc1nc(-c2ccccn2)cs1	.	.	.	.	.
Cc1nc(SCC(=O)Nc2cc(Cl)ccc2[N+](=O)[O-])nc(C)c1C	.	52	.	.	.
O=C(Nc1ccc(OC(F)(F)F)cc1)c1ccc(=O)[nH]n1	/	.	/	/	/
O=S(=O)(/C=C/c1ccccc1)NCC1CCN(c2ccccn2)CC1	/	.	/	/	/
COc1cccc(Cn2c(=O)oc3ccccc32)c1	53	.	.	.	.
Cc1cccn2cc(-c3cccc(N)c3)nc12	/	52	/	/	/
SMILES	VHR inh abs	PriA SSB inh	CCHF vOTU inh	Mtb hypoxia inh	SARS 3CLpro inh
C#CCn1c(=NC(=O)c2ccc(S(=O)(=O)N3CC(C)OC(C)C3)cc2)sc2cc(OC)c(OC)cc21 (stereo not given)	/	.	/	/	/
O=C(Cn1ncn2nc(-c3ccccc3)cc2c1=O)Nc1ccc(F)cc1	/	.	/	/	/
Cc1c(C(=O)N(Cc2ccc(Cl)cc2)C2CCS(=O)(=O)C2)oc2ccccc12 (stereo not given)	.	.	.	.	.
O=C(NC1CCCCC1)C(C1CC1)N1CCc2ccccc2C1 (stereo not given)	/	/	.	/	/
CC(C)C(=O)Nc1nc(-c2ccccn2)cs1	/	74	/	/	/
CCCCN(CC)S(=O)(=O)c1ccc(C(=O)N(CCCN(C)C)c2nc3cc(C)cc(C)c3s2)cc1	.	.	.	.	.
CC(=O)c1cccc(-c2ccc3c(=O)[nH]c(Nc4ccccc4)cc3c2)c1	/	.	104	.	/
O=C(NCc1cccnc1)Nc1ccc(Br)cc1	53	.	.	.	.
Cc1ccc(C2(C)NC(=O)N(CC(=O)Nc3nc(-c4ccccn4)cs3)C2=O)cc1 (stereo not given)	/	85	.	.	/
COc1cc2nc(N(CCCN(C)C)C(=O)c3ccc(S(=O)(=O)N4CCc5ccccc5C4)cc3)sc2cc1OC	/	.	.	.	/
O=C(Cc1cccc2ccccc12)NCC1CCN(C(=O)c2ccncc2)CC1	/	.	/	/	/
CCOc1cccc(C=NN2C(=O)CSC2=S)c1O	/	71	/	.	/
O=c1oc2cc(S(=O)(=O)N3CCOCC3)ccc2n1Cc1ccc([N+](=O)[O-])cc1	/	48	/	/	/
O=C(NC(=S)Nc1ccccc1N1CCOCC1)c1ccc([N+](=O)[O-])cc1	.	.	.	.	.
Cc1c(N2C(=O)/C(=C/c3ccc(N(C)C)cc3)N(C)C2=S)c(=O)n(-c2ccccc2)n1C	/	.	.	40	/
CCc1ccc(C2=NN(C(=O)OC)C(O)(C(F)(F)F)C2)cc1 (stereo not given)	52	.	.	.	.

Screens as filed in PubChem.
